Lassa entry inh: inhibitors of Lassa virus binding or cell entry; Lassa virus pseudotype entry inhibition, cell reporter; Potency, µM (titrated, usually from 37.9 µM), usual class: inhibitors; 1.2% of 300,000 active; calls by dose curve; tested in HEK293 cells; also: nearly all actives have a fitted effect of over 50% in size
RE007 growth inh: less growth of the S. pombe RE007 Vpr strain | 0.21% of 360,000 active | S. pombe RE007 Vpr strain, BacTiter-Glo ATP luminescence, 24 h | Potency, µM (doses to about 92.2 µM), usual class: inhibitors | AID 651644; active = well fitted falling curve with a large enough effect; inconclusive = small, poorly fitted or top-dose-only effect; inactive = no such curve, though single readings can be large or run the other way; also: nearly all actives have a fitted effect of over 50% in size
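Fission yeast strain RE007, carrying one chromosomally integrated HIV-1 vpr copy, was seeded at OD 0.01 in PMG+AL medium with 23 nL pinned compound. After 24 h at 30 °C and 99% humidity, viability was read by BacTiter-Glo luminescence.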
Sm TGR inh: blocks Schistosoma mansoni thioredoxin glutathione reductase. AID 485364. Potency, µM (doses to about 114 µM), hits mostly inhibitors. 3% of 360,000 active. purified TGR, DTNB reduction, TNB absorbance 405 nm. Q962Y6; also: nearly all actives have a fitted effect of over 60% in size
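TGR 20 nM + NADPH 100 uM (dispensed conc.), cpd preinc 15 min RT; start with NADPH (500 uM addition) then DTNB (15 mM addition). Kinetic TNB absorbance, 405 nm filter. Four-parameter Hill fit across titration.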
Marburg entry inh: inhibitors of Marburg virus binding or cell entry | AID 540276 | Potency, µM (highest dose often 37.8 µM), most hits filed as inhibitors | 1.8% of 300,000 active | Marburg virus pseudotyped entry inhibition, cell reporter; calls by dose curve; tested in HEK293 cells
FMDV inh: antivirals against foot and mouth disease virus; AID 1159524; Potency, µM (top dose mostly 57.9 µM), most hits filed as inhibitors; FMDV antiviral cell-based qHTS; 1.2% of 410,000 active; calls by dose curve; tested in HEK293T cells; also: read-out not given here; nearly all actives have a fitted effect of over 45% in size
HCV inh: inhibitors of hepatitis C virus infection; Huh7.5.1 HCVcc-Cre infection, luciferase reporter, 44 h; Potency, µM (highest dose often 41.8 µM), hits mostly inhibitors; 3.4% of 340,000 active
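Cells seeded at 1,000/well and cultured 4 h, then compounds added followed by HCVcc-Cre virus (~0.5 moi). After 44 h further culture, luciferase substrate was added, plates held 15 min at room temperature, and luminescence read for 15 sec.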
Large screens that a line does not name were inactive. Only some compounds are listed: those with a hit (about 7.2% of all), similar ones and a draw of the others. Unless noted, calls follow the shape of the dose curve; as a rule, active = well fitted curve in the direction sought with a large enough effect; inconclusive = small, poorly fitted or top-dose-only effect, or another doubt; inactive = no such curve, though single readings can be large; an effect the other way counts as inactive or inconclusive.

CCN1CCCC1CNC(=O)c1csc2c1CCCC2 (configuration not stated)	Marburg entry inh 23.1µM, HCV inh inconclusive (no result: FMDV inh)
O=C(Nc1ccc(Br)cc1)c1cccc(OC(=S)N2CCOCC2)c1	Lassa entry inh inconclusive, Marburg entry inh inconclusive, FMDV inh inconclusive, HCV inh 8.9µM
Cc1cc(S(=O)(=O)NCc2ccccc2)ccc1OCC(=O)Nc1cccc([N+](=O)[O-])c1	Lassa entry inh inconclusive, Marburg entry inh 11.6µM, HCV inh inconclusive
Cc1cc(C)cc(-n2ncc3c2CCCC3NC(=O)c2cc(C)[nH]n2)c1 (configuration not stated)	Lassa entry inh inconclusive, Marburg entry inh 3.5µM, FMDV inh inconclusive, HCV inh inconclusive
COc1ccc(Cl)cc1NC(=O)Nc1cccc([N+](=O)[O-])c1C	Lassa entry inh inconclusive, Marburg entry inh inconclusive, HCV inh 15.8µM
CC(CN(C)C)CN1c2ccccc2Sc2ccccc21 (configuration not stated)	FMDV inh inconclusive, HCV inh inconclusive (no result: Lassa entry inh, Marburg entry inh)
COc1ccc(CCNC(=O)c2ccc(CNS(=O)(=O)c3cccc(Cl)c3)cc2)cc1OC	Lassa entry inh inconclusive, Marburg entry inh inconclusive, FMDV inh inconclusive, HCV inh 7.9µM
COc1ccccc1C(CCN(Cc1ccccc1)C(C)=O)c1ccco1 (configuration not stated)	Sm TGR inh 17.8µM, Marburg entry inh inconclusive
CCn1c2ccccc2c2cc(C3C(C#N)=C(C)NC(C)=C3C#N)ccc21	HCV inh 11µM (no result: FMDV inh)
Cc1ccc(/C=C2/NC(=O)N(Cc3ccccc3)C2=O)s1	Lassa entry inh inconclusive, Sm TGR inh inconclusive
O=C(NCc1ccco1)/C(=C/C=C/c1ccccc1)NC(=O)c1ccco1	Sm TGR inh 25µM (no result: Lassa entry inh, Marburg entry inh)
O=C(Nc1cc(C(F)(F)F)ccc1Cl)c1noc2c1CCCCC2	Marburg entry inh inconclusive (no result: RE007 growth inh, HCV inh)
Cc1cc(C)cc(CC(Cc2nc3ccccc3[nH]2)c2nc3ccccc3[nH]2)c1 (configuration not stated)	Lassa entry inh inconclusive, Marburg entry inh inconclusive, FMDV inh inconclusive, HCV inh 5µM
Cc1ccc(NC(=O)c2oc3ccccc3c2NC(=O)Cc2ccccc2)cc1	none (no result: RE007 growth inh, HCV inh)
CCN(CC)CC(O)CN1c2ccccc2Sc2ccccc21 (configuration not stated)	Lassa entry inh inconclusive, Marburg entry inh 3.2µM, HCV inh 22µM
CC(C)(C)OC(=O)N1CCC(c2c(C(=O)N3CCN(C(=O)c4ccco4)CC3)cnn2-c2ccccc2Cl)CC1	Sm TGR inh inconclusive (no result: RE007 growth inh, Marburg entry inh, HCV inh)
O=C(NCCCN1CCCC1)c1ccc2c(Cl)c3c(nc2c1)CCCC3	Lassa entry inh inconclusive, Sm TGR inh inconclusive, Marburg entry inh 5.6µM, FMDV inh inconclusive, HCV inh 11µM
COc1cccc(C(c2nnnn2Cc2ccco2)N2CCN(c3cccc(C)c3C)CC2)c1OC (configuration not stated)	Lassa entry inh inconclusive, Marburg entry inh inconclusive, HCV inh 11µM
N#Cc1ccsc1NC(=O)CCS(=O)(=O)c1ccccc1	Sm TGR inh 2.82µM (no result: Lassa entry inh, Marburg entry inh)
Cc1cc(C)n(-c2nc3ccccc3nc2Nc2ccc3[nH]c(=O)[nH]c3c2)n1	FMDV inh inconclusive, HCV inh 11µM
CCOC(=O)C1CCCN(c2nc3c(S(=O)(=O)c4ccc(Br)cc4)nnn3c3ccsc23)C1 (configuration not stated)	Lassa entry inh inconclusive (no result: RE007 growth inh, Marburg entry inh, HCV inh)
Cc1cccc(N2CCN(Cc3nc(-c4ccc(F)cc4F)oc3C)CC2)n1	HCV inh inconclusive
N=c1n(N)c2ccccc2n1CC(=O)c1ccc(Br)cc1	Lassa entry inh inconclusive, Marburg entry inh inconclusive, HCV inh 12.6µM
O=[N+]([O-])c1ccc(Sc2ccccn2)nc1	none
CC(C)COc1cccc(C(=O)Nc2ccc(N3CCOCC3)cc2N2CCOCC2)c1	Marburg entry inh inconclusive, HCV inh 7.9µM
N=c1ccn(Cc2ccccc2Cl)cc1	Marburg entry inh inconclusive, FMDV inh inconclusive, HCV inh 2.51µM
O=C(NCc1ccco1)C1CCN(C(=O)c2cc3sccc3n2Cc2ccc(F)cc2)CC1	Lassa entry inh 10µM, HCV inh inconclusive (no result: FMDV inh)
Cc1ccccc1-n1nnnc1Sc1nnnn1-c1ccccc1	Lassa entry inh inconclusive, Marburg entry inh inconclusive, FMDV inh 8.9µM, HCV inh inconclusive
